# From PubChem BioAssay (Tox21)
# “And” between values parts separate entries of the source, which are not always exact repeats. Equal entries are not always repeated. Results filed as inconclusive are left out. A call without a number means that no potency is given here. Where a structure was tested more than once in an assay, its records may differ in their call. The source made the active and inactive calls. The call rests on the fitted dose curve.
# System: not listed separately
# Assay: qHTS assay to identify small molecule agonists of the AP-1 signaling pathway (AID 1159526)
# Conditions: ME-180 (cervical carcinoma) AP-1-bla reporter, beta-lactamase FRET ratio, 5 h; series mostly up to 76.8 µM
Structure (SMILES),Potency,activation
CCc1cc(C(C)(C)C)c(O)c(C(C)(C)C)c1,inactive,–
COC(=O)[C@H]1[C@H]2C[C@@H]3c4[nH]c5cc(OC)ccc5c4CCN3C[C@H]2C[C@@H](OC(=O)c2cc(OC)c(OC)c(OC)c2)[C@@H]1OC,inactive,–
NCCCCCC(=O)O,inactive,–
CCCCCCCCCCCCCCCCCl,–,-1.11% [at 15.8 µM] (inactive)
CC(C)(C)NCC(O)COc1ccccc1OCC1CCCO1 (stereo not drawn),inactive,–
CC(N)=O,inactive,–
O=c1n(CC2CO2)c(=O)n(CC2CO2)c(=O)n1CC1CO1 (stereo not drawn),inactive,–
CCC(=O)/C=C/C1C(C)=CCCC1(C)C (stereo not drawn),inactive,–
NC(N)=Nc1nc(CSCC/C(N)=N/S(N)(=O)=O)cs1,inactive,–
CC(=O)CC(C)=O,inactive,–
CCCCCC(=O)O[C@]1(C(C)=O)CC[C@H]2[C@@H]3CCC4=CC(=O)CC[C@]4(C)[C@H]3CC[C@@]21C,inactive,–
CC(=O)OCC1=C(C(=O)O)N2C(=O)[C@@H](NC(=O)Cc3cccs3)[C@H]2SC1,inactive,–
OCC(CO)N[C@H]1C[C@](O)(CO)[C@@H](O)[C@H](O)[C@H]1O,inactive,–
CC1COC(=O)O1 (stereo not drawn),inactive,–
Cc1occc(=O)c1OC(=O)C(C)C,inactive,–
C=C(C)C1CC=C(C)C(OC(C)=O)C1 (stereo not drawn),inactive,–
Cc1scc2c1N(C(=O)CN1CCN(C)CC1)c1ccccc1NC2=O,inactive,–
O=S(=O)(O)c1ccc2nc(-c3ccccc3)[nH]c2c1,inactive,–

Structure (SMILES),Potency,activation
CCC[C@H](N[C@@H](C)C(=O)N1[C@H](C(=O)O)C[C@@H]2CCCC[C@@H]21)C(=O)OCC,inactive,–
CCCCCCCCCCCC[N+](C)(C)C,inactive,–
Cc1cc(C2(c3cc(C)c(O)cc3C)OS(=O)(=O)c3ccccc32)c(C)cc1O,inactive,–
CC[C@@H](N)CO,inactive,–
Nc1cc(S(=O)(=O)O)cc2cc(S(=O)(=O)O)cc(O)c12,inactive,–
Nc1ccc2cc3ccccc3cc2c1,inactive,–
CNC1(C)C2CCC(C2)C1(C)C (stereo not drawn),inactive,–
c1ccc2n[nH]nc2c1,inactive,–
CCc1ccc(C(c2ccc(CC)cc2)C(Cl)Cl)cc1,inactive,–
c1ccc2cc3c(ccc4ccccc43)cc2c1,inactive,–
CCn1c2ccccc2c2cc(N)ccc21,inactive,–
CCN(CC)C(=O)Nc1ccc(OCC(O)CNC(C)(C)C)c(C(C)=O)c1 (stereo not drawn),inactive,–
Cc1cc(C(C)(C)C)c(O)c(C(C)(C)C)c1,inactive,–
COc1cc(C(=S)N2CCOCC2)ccc1O,inactive,–
NNCCc1ccccc1,inactive,–
CC(C)(C)NC(=O)[C@@H]1CN(Cc2cccnc2)CCN1C[C@@H](O)C[C@@H](Cc1ccccc1)C(=O)N[C@H]1c2ccccc2C[C@H]1O,inactive,–
CC(C)CCOCc1ccccc1,inactive,–

# Target: Retinoic acid receptor RXR-alpha (Homo sapiens) (UniProt P19793)
# Assay: qHTS assay to identify small molecule agonists of the RXR signaling pathway (AID 1159527); further: nearly all actives have a fitted effect of over 35% in size; further: potency means the concentration at half of the fitted maximal effect
# Conditions: HEK293T RXRa-UAS-bla, beta-lactamase ratio, 16 h; series mostly up to 76.8 µM
# How it was run: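 Read-out: beta-lactamase FRET ratio (405 nm excitation, 460 and 530 nm emission) after 2 hr substrate loading at room temperature. Cells were RXR-alpha-UAS-bla HEK 293T treated with compounds for 16 hr in 2% charcoal-stripped FBS medium.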
# Retinoic acid receptor RXR-alpha (Homo sapiens), sequence (P19793 whole entry, looked up): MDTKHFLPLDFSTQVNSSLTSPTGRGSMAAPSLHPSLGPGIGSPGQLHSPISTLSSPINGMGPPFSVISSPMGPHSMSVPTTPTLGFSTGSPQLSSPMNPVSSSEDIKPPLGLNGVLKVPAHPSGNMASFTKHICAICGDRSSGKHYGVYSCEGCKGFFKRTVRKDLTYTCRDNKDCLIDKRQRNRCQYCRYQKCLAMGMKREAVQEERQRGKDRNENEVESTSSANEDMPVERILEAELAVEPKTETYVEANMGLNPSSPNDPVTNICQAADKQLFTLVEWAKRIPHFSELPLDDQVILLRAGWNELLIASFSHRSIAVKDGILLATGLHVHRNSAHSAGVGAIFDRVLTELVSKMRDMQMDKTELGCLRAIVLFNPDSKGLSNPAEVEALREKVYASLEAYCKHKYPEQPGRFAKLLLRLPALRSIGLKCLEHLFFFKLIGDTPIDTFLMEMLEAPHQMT
Structure (SMILES),Potency,activation
NCCCCCC(=O)O,inactive,–
CCCCCCCCCCCCCCCCCl,–,0.473% [at 15.8 µM] (inactive)
CC(C)(C)NCC(O)COc1ccccc1OCC1CCCO1 (stereo not drawn),inactive,–
CC(N)=O,inactive,–
O=c1n(CC2CO2)c(=O)n(CC2CO2)c(=O)n1CC1CO1 (stereo not drawn),3.89 µM (active),–
CCC(=O)/C=C/C1C(C)=CCCC1(C)C (stereo not drawn),inactive,–
NC(N)=Nc1nc(CSCC/C(N)=N/S(N)(=O)=O)cs1,inactive,–
CC(=O)CC(C)=O,inactive,–
CC(=O)OCC1=C(C(=O)O)N2C(=O)[C@@H](NC(=O)Cc3cccs3)[C@H]2SC1,inactive,–
OCC(CO)N[C@H]1C[C@](O)(CO)[C@@H](O)[C@H](O)[C@H]1O,inactive,–
CC1COC(=O)O1 (stereo not drawn),inactive,–
Cc1occc(=O)c1OC(=O)C(C)C,inactive,–
C=C(C)C1CC=C(C)C(OC(C)=O)C1 (stereo not drawn),inactive,–
Cc1scc2c1N(C(=O)CN1CCN(C)CC1)c1ccccc1NC2=O,inactive,–
O=S(=O)(O)c1ccc2nc(-c3ccccc3)[nH]c2c1,inactive,–
CCC[C@H](N[C@@H](C)C(=O)N1[C@H](C(=O)O)C[C@@H]2CCCC[C@@H]21)C(=O)OCC,inactive,–
Cc1cc(C2(c3cc(C)c(O)cc3C)OS(=O)(=O)c3ccccc32)c(C)cc1O,inactive,–
CC[C@@H](N)CO,inactive,–
Nc1cc(S(=O)(=O)O)cc2cc(S(=O)(=O)O)cc(O)c12,inactive and 24.5 µM (active),–
CNC1(C)C2CCC(C2)C1(C)C (stereo not drawn),inactive,–
c1ccc2n[nH]nc2c1,inactive,–
c1ccc2cc3c(ccc4ccccc43)cc2c1,inactive,–
CCn1c2ccccc2c2cc(N)ccc21,inactive,–
CCN(CC)C(=O)Nc1ccc(OCC(O)CNC(C)(C)C)c(C(C)=O)c1 (stereo not drawn),inactive,–
COc1cc(C(=S)N2CCOCC2)ccc1O,inactive,–
NNCCc1ccccc1,inactive,–
CC(C)(C)NC(=O)[C@@H]1CN(Cc2cccnc2)CCN1C[C@@H](O)C[C@@H](Cc1ccccc1)C(=O)N[C@H]1c2ccccc2C[C@H]1O,inactive,–
CC(C)CCOCc1ccccc1,inactive,–
